About 83,000 compounds went through this panel and 20% of them were active in at least one assay; those are over-represented in the sample as a whole.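 Interpretation: 100, growth as untreated; towards 0, rising growth inhibition; 0, no net growth; 0 to -100, cell death. Compounds scoring below 10 were considered active.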 The source made the active and inactive calls.
test system: SN12C renal; experiment: NCI-60 one-dose screen, 48 h (100 = growth as untreated, 0 = no growth, -100 = all killed); conditions: 10 µM unless noted

SMILES	growth
CCNc1nnnn1CC	93% (inactive)
C[n+]1ccccc1C[n+]1ccccc1	105% (inactive)
NC(=S)N/N=C\c1nccc2c(N)cccc12	8.66% (active)
O=C(O)c1cccc2cccc(-c3c4ccc(=O)c(O)c-4oc4c(O)c(O)ccc34)c12	91% (inactive)

test system: UO-31 renal; experiment: as above; conditions: 10 µM unless noted

SMILES	growth
CCCCCCC1N=C(N)N=C(N)N1c1cccc(Cl)c1 (stereo not drawn)	93.4% (inactive)
O=C(O)c1cc2c(s1)C(=O)c1sccc1C2=O	-43.1% (active)
N#CCc1cccc2ccccc12	92% (inactive)
COC(=O)C(=[N+]=[N-])C(=O)c1ccc([N+](=O)[O-])o1	89.7% (inactive)
O=C(Nc1cccc(C(F)(F)F)c1)Oc1ccc(Cl)c2cccnc12	-17.3% (active)
CCOc1ccc(C(CN2CCOCC2)C(C)=O)cc1OC (stereo not drawn)	75.4% (inactive)
COc1ccc2c(c1)c(CC(=O)O)c(C)n2C(=O)c1ccc(Cl)cc1	65.6% (inactive)
CC(C)N=C(N)/N=C(\N)Nc1ccc2ccc3ccccc3c2c1	-58.4% (active)
NC(=S)N/N=C\c1nccc2c(C(F)(F)F)cccc12	-35.2% (active)
CCC(=O)c1cc([N+](=O)[O-])c(Br)s1	74.7% (inactive)
O=C1/C(=C/c2ccccc2)CCC/C1=C\c1ccccc1	88.1% (inactive)
COc1cc(NCc2ccc3nc(N)nc(N)c3c2C)cc(OC)c1OC (tested in a mixture with another compound)	34.9% (inactive)
CCOc1cc(F)c([N+](=O)[O-])cc1[N+](=O)[O-]	45.4% (inactive)
CC/C(=C(/CC)c1ccc(O)cc1)c1ccc(O)cc1	73.2% (inactive)
CC(C)c1ccc(C(=O)OC2CCCC2)cc1	99.6% (inactive)
COc1cc(/C=C/c2ccnc3ccccc23)cc(OC)c1OC	37% (inactive)
Cc1cc(C)c([I+]c2c(C)cc(C)cc2C)c(C)c1	-20.4% (active)
CN(C)c1ccc(C(=C2C=CC(=[N+](C)C)C=C2)c2ccc(N(C)C)cc2)cc1	-97.9% (active)
COC(=O)c1ccc(=O)c2nc3/c(=C/O)c(O)cc(=O)c3[nH]c12	5.33% (active)
COc1cc([C@@H]2c3cc4c(cc3[C@H](OC3OC5COC(c6ccccc6)OC5C(O)C3O)[C@H]3COC(=O)[C@H]23)OCO4)cc(OC)c1OC (stereo partly drawn)	35.2% (inactive)
NC(=Nc1nc(-c2ccccn2)cc2ccccc12)c1ccccn1	2.9% (active)
Clc1ccccc1C(c1ccccc1)(c1ccccc1)n1ccnc1	12.1% (inactive)
CCCCOS(=O)(=O)c1ccccc1	99.8% (inactive)
CCCCCCCCCCCCCCCCCC[S+](C)CC (stereo not drawn)	59.6% (inactive)
C[n+]1ccccc1C[n+]1ccccc1	90.5% (inactive)
NC(=S)N/N=C\c1nccc2c(N)cccc12	-8.44% (active)

test system: TK-10 renal; experiment: as above; conditions: 10 µM unless noted

SMILES	growth
N#CCc1cccc2ccccc12	98.3% (inactive)
O=C(Nc1cccc(C(F)(F)F)c1)Oc1ccc(Cl)c2cccnc12	72.2% (inactive)
CCOc1ccc(C(CN2CCOCC2)C(C)=O)cc1OC (stereo not drawn)	49.8% (inactive)
CCc1cnc2ccccc2c1/C=C/c1ccc(N(C)C)cc1	57.1% (inactive)
CCC(=O)c1cc([N+](=O)[O-])c(Br)s1	96.6% (inactive)
O=C(CBr)c1ccc(OC(=O)c2ccccc2)cc1	117% (inactive)
CN(C)CC(C)(CN(C)C)C(=O)/C=C/c1c(Cl)cccc1Cl	-8.98% (active)
COc1cc(/C=C/c2ccnc3ccccc23)cc(OC)c1OC	70.1% (inactive)
Cc1cc(C)c([I+]c2c(C)cc(C)cc2C)c(C)c1	12.7% (inactive)
COc1cc(/C=C/C(=O)CC(=O)/C=C/c2ccc(O)c(OC)c2)ccc1O	69.7% (inactive)
CCCCCCCCCCCC[n+]1ccc2ccccc2c1	-46.7% (active)
CN(C)CCN(C)CC(C)(C)C(=O)/C=C/c1ccc(Cl)c(Cl)c1	-97.7% [100 µM] (active)
CCN(CC)c1ccc(/C=C\C(=O)c2ccc(NC(C)=O)cc2)cc1	92.4% (inactive)
COc1cc(NC(=O)C2=C(C)NC(C)=C(C(=O)Nc3cc(OC)c(Cl)cc3OC)C2c2cccc([N+](=O)[O-])c2)c(OC)cc1Cl	70.6% (inactive)
CCCCCCCCCCCCCCCCCC[S+](C)CC (stereo not drawn)	9.52% (active)
CCNc1nnnn1CC	106% (inactive)
C[n+]1ccccc1C[n+]1ccccc1	98.9% (inactive)
O=C(O)c1cccc2cccc(-c3c4ccc(=O)c(O)c-4oc4c(O)c(O)ccc34)c12	110% (inactive)

test system: ACHN renal; experiment: as above; conditions: 10 µM unless noted

SMILES	growth
O=C(O)c1cc2c(s1)C(=O)c1sccc1C2=O	80.1% (inactive)
COC(=O)C(=[N+]=[N-])C(=O)c1ccc([N+](=O)[O-])o1	67.1% (inactive)
COc1ccc2c(c1)c(CC(=O)O)c(C)n2C(=O)c1ccc(Cl)cc1	95.3% (inactive)
CC(C)N=C(N)/N=C(\N)Nc1ccc2ccc3ccccc3c2c1	-89.2% (active)
CCc1cnc2ccccc2c1/C=C/c1ccc(N(C)C)cc1	60.3% (inactive)
NC(=S)N/N=C\c1nccc2c(C(F)(F)F)cccc12	6.72% (active)
COc1cc(NCc2ccc3nc(N)nc(N)c3c2C)cc(OC)c1OC (tested in a mixture with another compound)	23.8% (inactive)
CCOc1cc(F)c([N+](=O)[O-])cc1[N+](=O)[O-]	12.7% (inactive)
CC/C(=C(/CC)c1ccc(O)cc1)c1ccc(O)cc1	67.8% (inactive)
CC(C)c1ccc(C(=O)OC2CCCC2)cc1	99.5% (inactive)
O=C(CBr)c1ccc(OC(=O)c2ccccc2)cc1	97.5% (inactive)
CN(C)CC(C)(CN(C)C)C(=O)/C=C/c1c(Cl)cccc1Cl	-100% (active)
COc1cc(/C=C/C(=O)CC(=O)/C=C/c2ccc(O)c(OC)c2)ccc1O	72.9% (inactive)
CN(C)c1ccc(C(=C2C=CC(=[N+](C)C)C=C2)c2ccc(N(C)C)cc2)cc1	-95.9% (active)
COC(=O)c1ccc(=O)c2nc3/c(=C/O)c(O)cc(=O)c3[nH]c12	28.5% (inactive)
CCCCCCCCCCCC[n+]1ccc2ccccc2c1	13% (inactive)
COc1cc([C@@H]2c3cc4c(cc3[C@H](OC3OC5COC(c6ccccc6)OC5C(O)C3O)[C@H]3COC(=O)[C@H]23)OCO4)cc(OC)c1OC (stereo partly drawn)	32.6% (inactive)
NC(=Nc1nc(-c2ccccn2)cc2ccccc12)c1ccccn1	8.11% (active)
CN(C)CCN(C)CC(C)(C)C(=O)/C=C/c1ccc(Cl)c(Cl)c1	-100% [100 µM] (active)
CCN(CC)c1ccc(/C=C\C(=O)c2ccc(NC(C)=O)cc2)cc1	61.4% (inactive)
Clc1ccccc1C(c1ccccc1)(c1ccccc1)n1ccnc1	32.7% (inactive)
CCCCOS(=O)(=O)c1ccccc1	103% (inactive)
COc1cc(NC(=O)C2=C(C)NC(C)=C(C(=O)Nc3cc(OC)c(Cl)cc3OC)C2c2cccc([N+](=O)[O-])c2)c(OC)cc1Cl	29.2% (inactive)
CCNc1nnnn1CC	110% (inactive)
O=C(O)c1cccc2cccc(-c3c4ccc(=O)c(O)c-4oc4c(O)c(O)ccc34)c12	92.3% (inactive)

From PubChem BioAssay (NCI)
